Screens deposited in PubChem BioAssay by National Center for Advancing Translational Sciences (NCATS).
RORg inh: blocks mouse ROR gamma transcriptional activity | hit rate 5.4% among 310,000 | Drosophila S2 Gal4-RORgamma UAS-luciferase reporter, 20 h | Potency, µM (highest dose often 53.6 µM), usual class: inhibitors | P51450; note: nearly all actives have a fitted effect of over 60% in size
Target sequence (P51450 whole entry, looked up, the tested form may be a part): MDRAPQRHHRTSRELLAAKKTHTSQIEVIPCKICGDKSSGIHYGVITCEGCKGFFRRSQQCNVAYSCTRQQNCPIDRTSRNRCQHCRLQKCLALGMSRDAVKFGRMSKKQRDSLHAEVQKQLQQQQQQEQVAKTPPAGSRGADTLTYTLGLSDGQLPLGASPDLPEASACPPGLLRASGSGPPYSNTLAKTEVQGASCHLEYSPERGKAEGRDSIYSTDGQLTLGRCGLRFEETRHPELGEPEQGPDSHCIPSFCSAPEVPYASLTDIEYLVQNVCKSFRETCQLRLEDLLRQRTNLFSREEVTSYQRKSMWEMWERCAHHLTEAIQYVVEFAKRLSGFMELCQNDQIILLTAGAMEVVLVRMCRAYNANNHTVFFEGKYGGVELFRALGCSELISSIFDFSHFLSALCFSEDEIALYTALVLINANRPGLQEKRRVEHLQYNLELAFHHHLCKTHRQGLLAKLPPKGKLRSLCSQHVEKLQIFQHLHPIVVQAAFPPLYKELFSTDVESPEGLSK
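Luminescence from a UAS-regulated Photinus luciferase reporter in stably transfected Drosophila Schneider cells is measured; decreased signal marks ROR gamma inhibition. Fusion expression is induced by 700 uM copper sulfate for 20 hr.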
ClpP mod: qHTS Assay for Activators of ClpP; Potency, µM (top dose mostly 57.5 µM); AID 651965, 2013; hit rate 1.9% among 340,000; purified B. subtilis ClpP, FRET peptide cleavage, 20 min; active = well fitted falling curve with a large enough effect; inconclusive = small, poorly fitted or top-dose-only effect; inactive = no such curve, though single readings can be large or run the other way; note: the source files actives as falling curves though it sought activators and does not explain the sign; nearly all actives have a fitted effect of over 65% in size
Target sequence (P80244 whole entry, looked up): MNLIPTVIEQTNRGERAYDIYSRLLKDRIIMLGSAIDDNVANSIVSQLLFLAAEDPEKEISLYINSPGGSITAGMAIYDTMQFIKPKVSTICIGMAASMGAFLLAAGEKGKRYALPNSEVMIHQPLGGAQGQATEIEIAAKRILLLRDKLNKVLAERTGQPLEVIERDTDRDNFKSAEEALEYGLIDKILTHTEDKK
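ClpP 10 microg/mL final, pH 8 Tris/KCl buffer with BSA, glycerol, Tween-20; compound pinned in; FRET-FV substrate; RT 20 min; Ex320/Em430; ΔFRET vs ADEP 5.8 microM, DMSO, no enzyme.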
VP16 counter: inhibits Gal4-VP16 luciferase reporter, ROR gamma counter-screen | Drosophila S2 Gal4-VP16 UAS-luciferase, luminescence, 20 h | hit rate 3.5% among 310,000 | Potency, µM (top dose mostly 53.6 µM), usual class: inhibitors;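 note: Gal4-VP16 expression switched on by copper sulfate through the metallothionein promoter; nearly all actives have a fitted effect of over 50% in size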
PINK1 expr mod: changes PINK1 expression; PINK1 immunofluorescence, high-content cytometry, 24 h; Potency, µM (highest dose often 76.6 µM), usual class: activators; hit rate 0.2% among 410,000; AID 624263; active = well fitted activation curve with a large enough effect; inconclusive = small, poorly fitted or top-dose-only effect; cell line not stated here; note: nearly all actives have a fitted effect of over 65% in size
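A stable cell line was treated with compounds at 5 concentrations for 24 hours, with CCCP as control. PINK1 levels and mitochondrial localization were measured by immunofluorescence with mitochondrial, cell and nuclear markers after fixation, read by laser-scanning cytometry.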
Sfp inh: Sfp phosphopantetheinyl transferase inhibition; Q9F4F7; AID 1490; Biochemical Sfp PPTase activity, qHTS; Potency, µM, most hits filed as inhibitors; hit rate 3.5% among 310,000;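 note: the enzyme is Sfp with the accession as filed and its product quenches rhodamine fluorescence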
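Sfp 15 nM + cpd, 15 min RT; start w/ rhodamine-CoA 5 uM, BHQ-2-YbbR 12.5 uM (final); 50 mM Hepes pH 7.6, 10 mM MgCl2, 0.01% NP-40, 0.01% BSA; read 525/598 nm at 0 and 30 min.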
Epigenetic reg: epigenetic control regulation, reporter derepression; murine LDR cells, GFP reporter derepression, 30 h; Potency, µM (top dose mostly 53.9 µM), most hits filed as activators; hit rate 0.2% among 280,000; AID 1865; note: nearly all actives have a fitted effect of over 60% in size
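Murine LDR cells bearing a silenced CMV-driven GFP reporter were exposed to compound for 30 h at 37 C. After PBS washes, GFP-positive cells (20-120 um objects) counted by laser-scanning microplate cytometry.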
Numbers stand for hits; ! = repeats disagree; [ ] = remark or other dose. Hits are enriched below; roughly 8.1% of the tested compounds scored in any of these assays. Unless noted, calls come from the whole dose curve; as a rule, active = well fitted curve in the direction sought with a large enough effect; inconclusive = small, poorly fitted or top-dose-only effect, or another doubt; inactive = no such curve, though single readings can be large; an effect the other way counts as inactive or inconclusive.

How did C=C1/C(=C\C=C2/CCC[C@]3(C)[C@@H]([C@H](C)CCCC(C)(C)O)CC[C@@H]23)C[C@@H](O)C[C@@H]1O do in these assays?
RORg inh: 10µM!; VP16 counter: inconclusive; Sfp inh: inactive; Epigenetic reg: inactive

How did COC(=O)c1cc(CNC(=O)c2cccc(C)c2)cc(NC(=O)c2ccncc2)c1 do in these assays?
PINK1 expr mod: inactive

What do the screens show for `CSc1ccccc1OCc1cc(C(=O)NCCN2CCCC(O)C2)no1` (stereo not drawn)?
RORg inh: inactive; ClpP mod: 28µM; VP16 counter: inactive; PINK1 expr mod: inactive; Sfp inh: inactive

What do the screens show for `CC(C)CCNC(=S)Nc1ccccn1`?
RORg inh: 0.56µM; ClpP mod: inactive; VP16 counter: 4µM; PINK1 expr mod: inactive; Sfp inh: inactive; Epigenetic reg: inactive

Results for COc1cccc(NC(=O)C2CCCN2S(=O)(=O)c2ccc3nc(-c4ccccc4)[nH]c3c2)c1 (stereo not drawn) ?
ClpP mod: inactive; PINK1 expr mod: inactive; Epigenetic reg: inactive

Results for Fc1ccc(-c2nc(-c3cccs3)no2)cc1 ?
RORg inh: inactive; ClpP mod: inactive; VP16 counter: inactive; PINK1 expr mod: inactive; Sfp inh: inactive; Epigenetic reg: inactive

Results for Cc1cc(C(=O)COC(=O)c2ccc3c(c2)OCO3)c(C)n1CC1CCCO1 (stereo not drawn) ?
RORg inh: inactive; VP16 counter: inactive; PINK1 expr mod: inactive; Sfp inh: inactive; Epigenetic reg: inactive

What do the screens show for `COc1cc2c(C#CCCCO)c(-c3ccc(C#N)cc3)oc(=O)c2cc1OC`?
ClpP mod: 14µM; PINK1 expr mod: inactive

Results for COC(=O)CSc1cc(C(F)(F)F)nc(-c2ccccn2)n1 ?
RORg inh: inactive; ClpP mod: inactive; VP16 counter: inactive; Sfp inh: inactive; Epigenetic reg: inactive

What do the screens show for `COc1ccccc1-c1noc(-c2ccc(N3CCN(C)CC3)c([N+](=O)[O-])c2)n1`?
ClpP mod: inactive; PINK1 expr mod: inactive; Epigenetic reg: inactive

How did COc1cc(C2Nc3ccc4ncccc4c3C3=C2C(=O)CCC3)cc(OC)c1O (stereo not drawn) do in these assays?
RORg inh: 2.8µM; ClpP mod: inactive; VP16 counter: inactive; PINK1 expr mod: inactive; Sfp inh: inconclusive; Epigenetic reg: inactive

Results for COc1ccc(NC(=O)c2cc(-c3ccccc3F)no2)cc1 ?
ClpP mod: inconclusive; PINK1 expr mod: inactive; Epigenetic reg: inactive

Results for COC(=O)CC1C(=O)NCCN1C(=S)NC(=O)C(c1ccccc1)c1ccccc1 (stereo not drawn) ?
RORg inh: 10µM; ClpP mod: inactive; VP16 counter: 16µM; PINK1 expr mod: inactive; Sfp inh: inactive; Epigenetic reg: inactive

How did C=CC(=O)N=c1sc2ccccc2n1-c1ccccc1 do in these assays?
RORg inh: 10µM; VP16 counter: inconclusive; PINK1 expr mod: inactive; Sfp inh: inactive; Epigenetic reg: inactive

What do the screens show for `COC(=O)c1ccccc1S(=O)(=O)N(Cc1cc2ccc(OC)cc2[nH]c1=O)CC1CCCO1` (stereo not drawn)?
RORg inh: inactive; ClpP mod: 28µM; VP16 counter: inactive; PINK1 expr mod: inactive; Sfp inh: inactive; Epigenetic reg: inactive

How did Cc1ccccc1-c1nc(Nc2ccncc2)c2ccccc2n1 do in these assays?
RORg inh: 7.1µM; VP16 counter: inactive; PINK1 expr mod: inactive; Sfp inh: inactive

Results for CN(Cc1ccon1)C(=O)c1cnn(-c2nccc(-c3ccc4c(c3)OCO4)n2)c1C1CC1 ?
PINK1 expr mod: inactive

Results for Cc1nn2c(NCCCN(C)C)c3c(nc2c1-c1ccccc1)CCCC3 ?
RORg inh: inconclusive; VP16 counter: inactive; PINK1 expr mod: inactive; Sfp inh: inactive; Epigenetic reg: inactive

How did CCOC(=O)CSC1=C(C#N)C(=O)NC2(CCCCC2)S1 do in these assays?
RORg inh: inactive; ClpP mod: inconclusive; VP16 counter: inactive; PINK1 expr mod: inactive; Sfp inh: 50.1µM; Epigenetic reg: inactive

How did COc1ccccc1CNC(=O)CSc1cc(C)[nH]c(=O)n1 do in these assays?
ClpP mod: inactive; PINK1 expr mod: inactive; Epigenetic reg: inactive

How did Cn1nnnc1Sc1ncnc2scc(-c3ccc(F)cc3)c12 do in these assays?
RORg inh: 10µM; ClpP mod: inactive; VP16 counter: inactive; PINK1 expr mod: inactive; Sfp inh: inactive; Epigenetic reg: inactive

What do the screens show for `Cc1nc2ccccc2c(=O)n1/N=C/c1ccccc1`?
RORg inh: inactive; ClpP mod: inactive; VP16 counter: inconclusive; PINK1 expr mod: inactive; Sfp inh: inactive; Epigenetic reg: inactive

Results for CN(CC(=O)Nc1ccccc1Br)Cc1nc2ccccc2c(=O)[nH]1 ?
RORg inh: 28µM; ClpP mod: inconclusive; VP16 counter: inactive; PINK1 expr mod: inactive; Sfp inh: inactive; Epigenetic reg: inactive

Results for c1ccc(Oc2ccc(-c3ccnc4nc(N5CCOCC5)nn34)cc2)cc1 ?
RORg inh: inconclusive; VP16 counter: inactive[10 µM]; PINK1 expr mod: inactive; Sfp inh: inactive; Epigenetic reg: inactive

Results for COc1ccc(-c2cc(C(F)(F)F)n3nc(C(=O)Nc4sc5c(c4C#N)CCC(C)C5)cc3n2)cc1OC (stereo not drawn) ?
ClpP mod: inactive; PINK1 expr mod: inactive; Epigenetic reg: inactive

What do the screens show for `COc1ccccc1N1CCN(c2ncnc3onc(C)c23)CC1`?
ClpP mod: inactive; PINK1 expr mod: inactive; Epigenetic reg: inactive

Results for COC(=O)c1c(OCc2ccccn2)cc(=O)n2c1CCN(Cc1cccc(C(F)(F)F)c1)CC2 ?
PINK1 expr mod: inactive

How did Cc1c(C(=O)N2CCCC2)oc2c1-c1nn(CC(=O)NCCCOC(C)C)cc1CC2 do in these assays?
RORg inh: inactive; ClpP mod: inactive; VP16 counter: inactive; PINK1 expr mod: inactive; Sfp inh: inactive; Epigenetic reg: inactive

What do the screens show for `CC1(C)Cc2c(sc3ncn4c(=S)[nH]nc4c23)CO1`?
RORg inh: inconclusive; VP16 counter: inactive; PINK1 expr mod: inactive; Sfp inh: 45µM; Epigenetic reg: inactive

How did CC(=O)c1ccc(NC(=S)NCc2ccco2)cc1 do in these assays?
RORg inh: inactive; ClpP mod: inactive; VP16 counter: inactive; PINK1 expr mod: inactive; Sfp inh: inactive; Epigenetic reg: inactive
